Activity calls are given as the source filed them. Unless noted, no rule for the calls is given here.

Test [1] in a line: resazurin metabolic signal in HepG2 cells – cell-based, resazurin fluorescence, 24 h, PK04 Diversity Set, profiling panel (AID 1172). Also: test concentration not given here. The settings on record: HepG2 viability, higher = more signal. A general note: Resazurin is reduced to fluorescent resorufin, in cell work by metabolically active cells.
Test [2] can be described thus: budding yeast growth changes without added modifier – OD600, strain BY4716, 24 h, basal condition, primary screen (AID 1173). The settings on record: S. cerevisiae BY4716 growth, OD600, 24 h; higher = more signal, called active from +8 up or from −8 down.
The nature of test [3]: viability profiling in MM1S myeloma cells – cell-based, resazurin fluorescence, basal, 24 h, PK04 Diversity Set, profiling panel (AID 1174).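 Also: MM1S multiple myeloma cell line; test concentration not given here.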 The following applies: higher = more signal, called active from +8 up or from −8 down.
Test [4] addresses Dihydroorotate dehydrogenase (quinone), mitochondrial (Plasmodium falciparum (isolate 3D7)) (UniProt Q08210). Kind of test: inhibition of P. falciparum DHODH – biochemical, C-terminal His tag, absorbance 600 nm, primary screen (AID 1175).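 Also: recombinant parasite enzyme with a five histidine tag at its C terminus; test concentration not given here.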 The following applies: PfDHODH enzyme, DCIP absorbance 600 nm; higher = more signal, called active from +8 up or from −8 down.
A short description of test [5]: inhibition of PAO1 biofilm formation – strain PAO1, LB-PBS medium, absorbance 600 nm, primary screen (AID 1176). Also: test concentration not given here. The following applies: P. aeruginosa PAO1 growth/biofilm, A600, 12 h; higher = more signal.
Test [6] in a line: growth modulation of vineyard yeast isolate – strain RM11-1a, OD600, basal, 24 h, primary screen (AID 1177).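 Also: cultures grown under basal conditions with no added stressor; test concentration not given here.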 The following applies: S. cerevisiae RM11-1a growth, OD600, 24 h; higher = more signal, called active from +8 up or from −8 down.
The nature of test [7]: growth of efflux-deficient E. coli DRC39 – strain DRC39, OD650, 24 h, E. coli filamentation inducers, primary screen (AID 1178).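 Also: growth measured as culture turbidity by optical density at 650 nm; test concentration not given here.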 The settings on record: E. coli DRC39 acrAB, higher = more signal, called active from +8 up or from −8 down.
A short description of test [8]: growth of efflux-deficient E. coli DRC39 – strain DRC39, OD650, 48 h, E. coli filamentation inducers, primary screen (AID 1179).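 Also: screen aims at cell division blockers that make cells filament.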 The following applies: E. coli DRC39 delta-acrAB growth, higher = more signal, called active from +8 up or from −8 down.
Test [9] can be described thus: viability profiling in RPMI8226 myeloma cells – cell-based, resazurin fluorescence, basal, 24 h, PK04 Diversity Set, profiling panel (AID 1180).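 Also: RPMI8826 multiple myeloma cell line at 5000 cells per well; test concentration not given here.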 The settings on record: higher = more signal.
Test [10] has as its target E3 ubiquitin-protein ligase XIAP (Homo sapiens) (UniProt P98170). Kind of test: small molecules binding XIAP protein – biophysical, small-molecule microarray, fluorescence 635 nm, primary screen (AID 1181).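 Also: score merges 667 nm emission and signal to noise over triplicate slides.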 The settings on record: higher = more signal.

Sequence of Dihydroorotate dehydrogenase (quinone), mitochondrial (Plasmodium falciparum (isolate 3D7)) (Q08210 whole entry, looked up): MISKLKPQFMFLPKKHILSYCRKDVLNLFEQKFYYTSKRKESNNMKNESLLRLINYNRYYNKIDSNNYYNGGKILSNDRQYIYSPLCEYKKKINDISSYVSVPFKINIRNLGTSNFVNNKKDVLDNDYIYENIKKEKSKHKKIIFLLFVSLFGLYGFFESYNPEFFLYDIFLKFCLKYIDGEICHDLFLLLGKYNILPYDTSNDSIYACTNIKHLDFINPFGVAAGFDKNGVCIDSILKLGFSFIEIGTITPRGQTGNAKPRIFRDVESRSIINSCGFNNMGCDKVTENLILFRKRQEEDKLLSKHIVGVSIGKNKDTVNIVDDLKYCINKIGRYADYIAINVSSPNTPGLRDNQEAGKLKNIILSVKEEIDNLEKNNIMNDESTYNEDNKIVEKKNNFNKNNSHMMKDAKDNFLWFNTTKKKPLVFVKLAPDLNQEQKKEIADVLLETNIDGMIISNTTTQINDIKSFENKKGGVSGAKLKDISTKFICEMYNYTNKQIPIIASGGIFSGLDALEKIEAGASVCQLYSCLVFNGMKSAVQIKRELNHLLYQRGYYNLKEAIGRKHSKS
Sequence of E3 ubiquitin-protein ligase XIAP (Homo sapiens) (P98170 whole entry, looked up): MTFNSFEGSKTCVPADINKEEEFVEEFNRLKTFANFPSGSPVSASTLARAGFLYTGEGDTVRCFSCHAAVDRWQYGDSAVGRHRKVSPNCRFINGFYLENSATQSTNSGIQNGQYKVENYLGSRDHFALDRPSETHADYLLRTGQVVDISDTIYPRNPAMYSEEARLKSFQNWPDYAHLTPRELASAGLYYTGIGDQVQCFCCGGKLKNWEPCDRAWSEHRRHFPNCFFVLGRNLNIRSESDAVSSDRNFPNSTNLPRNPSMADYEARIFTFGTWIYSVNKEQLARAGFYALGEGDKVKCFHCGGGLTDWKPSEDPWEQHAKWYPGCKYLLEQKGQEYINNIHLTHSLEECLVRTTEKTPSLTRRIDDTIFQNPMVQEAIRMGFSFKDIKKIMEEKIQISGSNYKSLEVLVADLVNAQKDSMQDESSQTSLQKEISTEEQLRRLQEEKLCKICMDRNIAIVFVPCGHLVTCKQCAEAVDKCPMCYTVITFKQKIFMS

On to `NCCCCCCNC(=O)[C@@H]1C[C@@H]2C(=O)NCC(=O)N2[C@@H]1c1cccc(OCCO)c1`, for which the z-score in [1] is -0.903; in test [2], -0.277 (inactive); in test [3], 0.717 (inactive); in test [5], -0.0617 (inactive); in test [6], -0.121 (inactive); in [7], 0.295 (inactive). Besides, the z-score in [8] was 0.976 (inactive); in test [9], 0.438. The values for the composite z-score in [4] and in [10] were -0.775 (inactive) and -0.213, respectively.
Regarding `C=CCNC(=O)[C@H]1[C@@H]2C(=O)O[C@@H](c3ccccc3)[C@@H](c3ccccc3)N2[C@@H](c2ccc(OCCO)cc2)[C@]12C(=O)N(C(=O)OCCOC)c1ccc(C#CCC(C(=O)OC)C(=O)OC)cc12`, the z-score in test [1] was -0.181; in test [2] it was 1.71 (inactive); in test [3], -0.374 (inactive); in test [5], 1.5 (inactive); in test [6], 2.76 (inactive); in test [7], 0.321 (inactive). The z-score in [8] was 0.475 (inactive); in test [9], -1.31. In addition, the composite z-score in [4] is 0.0899 (inactive); in test [10] it was 0.0899.
On to `O=C1NC(=O)C2C1C=CC(C(O)C(c1ccccc1)c1ccccc1)N2Nc1ccccn1` (stereo not given), for which the z-score in test [1] was -0.187; in test [2], -0.639 (inactive); in [3] it was -0.408 (inactive); in test [5] it was 0.916 (inactive); in test [6], 0.419 (inactive); in test [7] it was -0.156 (inactive). For the same compound, the figures for the z-score in test [8] and in [9] were -0.284 (inactive) and 0.261, respectively. Further, the composite z-score in test [4] is 1.72 (inactive); in test [10] it was 0.417.
For the compound `C=CCN1C(=O)[C@@]2(O[C@@H](CCO)[C@H]([Si](C)(C)c3ccc(OC)cc3)[C@H]2C)c2cc(N3CCCCC3=O)ccc21`, the z-score is -2.74 in test [1]; 0.208 (inactive) in [2]; -4.57 (inactive) in test [3]; 0.568 (inactive) in [5]; 2.45 (inactive) in test [6]; 1.16 (inactive) in [7]. Besides, the z-score in [8] was 0.777 (inactive); in test [9], -5.44. Further, the composite z-score was -1.11 (inactive) in test [4] and 0.271 in [10].
Take `C=CC[C@]12N=C(c3ccc(OCCCO)cc3)O[C@H]1c1ccccc1N(CCC)C2=O`: the z-score in test [1] was -0.151; in test [2], -1.91 (inactive); in [3], -1.14 (inactive); in test [5], 1.24 (inactive); in [6] it was 0.208 (inactive); in [7], 0.181 (inactive). Also, the z-score in test [8] is -0.464 (inactive); in test [9], -0.65. The values for the composite z-score in test [4] and in test [10] were -0.536 (inactive) and 0.0655, respectively.
For the compound `[N-]=[N+]=NCc1ccccc1C[C@@]1(C(N)=O)N=C(c2ccc(OCCCO)cc2)O[C@@H]1c1ccccc1N=[N+]=[N-]`, the z-score in test [1] was 0.304; in test [2] it was -1.35 (inactive); in test [3], -1.32 (inactive); in test [5] it was 2.28 (inactive); in [6] it was 0.0193 (inactive); in test [7], 0.207 (inactive). For the same compound, the z-score in [8] is -0.893 (inactive); in test [9], -0.644. In addition, the composite z-score in test [4] is 0.474 (inactive); in [10], 0.0871.
On to `C=CCC(OC(C)=O)[C@@H]1[C@@H](N(Cc2ccc(-c3ccccc3)cc2)C(=O)Cc2ccc(OC)cc2)c2cc(OCCCO)ccc2N1C(=O)c1ccc2ccccc2c1` (stereo not given in full), for which the z-score in test [1] is -0.555; in test [2], -0.562 (inactive); in [3], -0.536 (inactive); in test [5], 0.0914 (inactive); in [6], -1.21 (inactive); in test [7] it was 0.174 (inactive). Moreover, the z-score is -0.339 (inactive) in test [8] and 0.186 in [9]. In addition, the composite z-score is -0.804 (inactive) in test [4] and 0.202 in [10].
On to `COCCCNC(=O)[C@@]1(c2ccc([N+](=O)[O-])cc2)CC(=O)N(C2CCCCC2)[C@@H]1c1ccc(CO)cc1I`, for which the z-score was 0.545 in test [1]; -0.24 (inactive) in [2]; 0.678 (inactive) in test [3]; 0.966 (inactive) in test [5]; -0.251 (inactive) in test [6]; 0.0675 (inactive) in test [7]. Besides, the z-score in test [8] is -0.279 (inactive); in test [9], 1.16. Further, the composite z-score in test [4] was 0.219 (inactive); in test [10], 0.0449.
With `Cc1ccc(S(=O)(=O)N2[C@@H](c3ccccc3)C(C(=O)O)=CC[C@H]2c2ccc(F)cc2)cc1`, the z-score in test [1] is 0.0445; in [2], -0.93 (inactive); in [3], -0.3 (inactive); in test [5], 0.244 (inactive); in [6], -0.069 (inactive); in test [7] it was -0.0944 (inactive). Besides, the z-score is 0.0973 (inactive) in [8] and -0.858 in test [9]. For the same compound, the composite z-score in [4] was -0.667 (inactive); in [10], 0.142.
In the case of `CC(C)(C)OC(=O)N1[C@@H](C=C(Br)Br)COC1(C)C`, the z-score in [1] was 0.373; in test [2], -4.13 (inactive); in [3], 0.0757 (inactive); in [5] it was -0.677 (inactive); in [6] it was -1.65 (inactive); in [7], 0.559 (inactive). The z-score is 0.6 (inactive) in [8] and -0.673 in test [9]. Moreover, the results for the composite z-score in [4] and in test [10] were -1.74 (inactive) and 0.0335, respectively.
Take `O=C(NCCN1CCOCC1)[C@@H]1c2ccccc2C(=O)N(CC23CC4CC(CC(C4)C2)C3)[C@H]1c1ccc(CO)cc1`: the z-score in [1] is 0.258; in test [2] it was -1.18 (inactive); in [3], 0.631 (inactive); in test [5], -0.121 (inactive); in [6], 1.19 (inactive); in [7], 0.1 (inactive). Further, the figures for the z-score in test [8] and in test [9] were 0.108 (inactive) and 0.96, respectively. The composite z-score was 0.533 (inactive) in test [4] and 0.0593 in [10].

Source of the values: PubChem BioAssay.
